PubChem BioAssay AID1159580 (chemical genetic matrix, 2015)
Several values for one entry are separate records, joined by “and”; a condition that tells them apart may be missing. Identical values can stand only once. About 2,000 (36%) of roughly 5,500 compounds were called active. Inconclusive results (about 18%) are left out. No stated cut-off is given here; in the data, active means normalized growth mostly below about 0.91 (no sharp cut-off); inconclusive means no clear call, values can overlap the other calls; inactive means mostly above about 0.92. This is one part of the list.

Test: chemical genetic growth profiling, strain panel (AID 1159580);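 further: tested at 20 µM; growth read once vehicle control cultures reached saturation at 30 °C; 1 = growth at the plate median or of vehicle wells; lower values mean less growth of the strain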
Details: S. cerevisiae deletion strains, growth OD

Measured: normalized growth

CN1CCC(OC(c2ccccc2)c2ccccc2)CC1
inactive: locus YAL013W, strain DEP1, active compounds read low 0.98 | locus YAL021C, strain ccr4, active compounds read low 0.974 | locus YAL026C, strain drs2, active compounds read low 0.972 | locus YAL030W, strain snc1, active compounds read low 0.987 | locus YBL061C, strain skt5, active compounds read low 1 | locus YBR009C, strain hhf1, active compounds read low 0.983 | locus YBR021W, strain FUR4, active compounds read low 0.985 | locus YBR023C, strain chs3, active compounds read low 1.02 | locus YBR171W, strain sec66, active compounds read low 0.99 | locus YBR229C, strain ROT2, active compounds read low 0.977 | locus YBR231C, strain swc5, active compounds read low 0.976 | locus YBR279W, strain paf1, active compounds read low 1.01 | locus YCL011C, strain gbp2, active compounds read low 0.998 | locus YCL016C, strain dcc1, active compounds read low 1.04 | locus YCL029C, strain bik1, active compounds read low 0.995 | locus YCL061C, strain MRC1, active compounds read low 1 | locus YCL069W, strain vba3, active compounds read low 0.973 | locus YCR088W, strain abp1, active compounds read low 0.989 | locus YDL005C, strain med2, active compounds read low 0.975 | locus YDL035C, strain GPR1, active compounds read low 1.03 | locus YDL040C, strain nat1, active compounds read low 0.975 | locus YDL074C, strain BRE1, active compounds read low 0.976 | locus YDL101C, strain DUN1, active compounds read low 0.973 | locus YDL134C, strain PPH21, active compounds read low 1.02 | locus YDL185W, strain tfp1, active compounds read low 0.984 | locus YDL192W, strain arf1, active compounds read low 0.983 | locus YDR001C, strain nth1, active compounds read low 0.984 | locus YDR069C, strain doa4, active compounds read low 0.977 | locus YDR101C, strain arx1, active compounds read low 0.987 | locus YDR137W, strain rgp1, active compounds read low 1.03 | locus YDR159W, strain sac3, active compounds read low 0.969 | locus YDR162C, strain NBP2, active compounds read low 1.01 | locus YDR195W, strain ref2 0.973 | locus YDR297W, strain sur2, active compounds read low 0.988 | locus YDR318W, strain mcm21, active compounds read low 0.978 | locus YDR334W, strain swr1, active compounds read low 0.982 | locus YDR335W, strain msn5, active compounds read low 0.996 | locus YDR388W, active compounds read low 0.992 | locus YDR392W, strain spt3, active compounds read low 0.935 | locus YDR502C, strain sam2, active compounds read low 1.01 | locus YEL003W, strain gim4, active compounds read low 0.956 | locus YEL037C, strain rad23, active compounds read low 0.97 | locus YEL061C, strain CIN8 (second series), active compounds read low 0.965 | locus YEL061C, strain CIN8, active compounds read low 0.995 | locus YER015W, strain faa2, active compounds read low 0.99 | locus YER016W, strain bim1, active compounds read low 0.977 | locus YER110C, active compounds read low 0.972 | locus YER111C, strain swi4, active compounds read low 0.984 | locus YER155C, strain BEM2 (second series), active compounds read low 0.977 | locus YER155C, strain BEM2, active compounds read low 0.988 | locus YER167W, strain BCK2, active compounds read low 0.99 | locus YFR010W, strain ubp6, active compounds read low 0.963 | locus YGL078C, strain dbp3, active compounds read low 0.985 | locus YGL086W, strain mad1, active compounds read low 0.987 | locus YGL167C, strain pmr1, active compounds read low 1 | locus YGL173C, strain kem1, active compounds read low 0.994 | locus YGL227W, strain vid30, active compounds read low 0.983 | locus YGL240W, strain doc1, active compounds read low 0.982 | locus YGL248W, strain PDE1, active compounds read low 0.964 | locus YGL253W, strain hxk2, active compounds read low 0.987 | locus YGR078C, strain PAC10, active compounds read low 0.985 | locus YGR135W, strain pre9, active compounds read low 0.951 | locus YGR252W, strain gcn5, active compounds read low 0.925 | locus YHR013C, strain ard1, active compounds read low 0.994 | locus YHR027C, strain rpn1, active compounds read low 0.993 | locus YHR030C, strain SLT2, active compounds read low 0.998 and 0.996 | locus YHR079C, strain IRE1 (second series), active compounds read low 0.991 | locus YHR079C, strain IRE1, active compounds read low 1.02 | locus YHR094C, strain hxt1, active compounds read low 0.998 | locus YHR129C, strain ARP1, active compounds read low 0.99 | locus YHR142W, strain chs7, active compounds read low 1.01 | locus YHR200W, strain rpn10, active compounds read low 0.987 | locus YIL066C, strain RNR3, active compounds read low 1.01 | locus YIL073C, strain SPO22, active compounds read low 1.01 | locus YIL125W, strain kgd1, active compounds read low 0.994 | locus YIR030C, strain dcg1, active compounds read low 0.984 | locus YJL092W, strain hpr5, active compounds read low 0.98 | locus YJL095W, strain BCK1 (second series), active compounds read low 0.988 | locus YJL095W, strain BCK1, active compounds read low 0.961 and 1 | locus YJL115W, strain asf1, active compounds read low 0.98 | locus YJL129C, strain trk1, active compounds read low 0.984 | locus YJL134W, strain LCB3, active compounds read low 0.984 | locus YJL154C, strain vps35, active compounds read low 0.978 | locus YJL164C, strain tpk1, active compounds read low 0.987 | locus YJL166W, strain qcr8, active compounds read low 1.01 | locus YJL168C, strain set2, active compounds read low 0.988 | locus YJL187C, strain SWE1 (second series), active compounds read low 0.972 | locus YJL187C, strain SWE1, active compounds read low 0.983 | locus YJR043C, strain POL32, active compounds read low 1.03 | locus YJR066W, strain TOR1, active compounds read low 0.973 | locus YKL009W, strain mrt4, active compounds read low 0.974 | locus YKL068W, active compounds read low 0.983 | locus YKL085W, strain MDH1 (second series), active compounds read low 1 | locus YKL085W, strain MDH1, active compounds read low 1 | locus YKL160W, strain elf1, active compounds read low 1.03 | locus YKR001C, strain vps1, active compounds read low 0.996 | locus YKR026C, strain gcn3, active compounds read low 0.989 | locus YKR091W, strain srl3, active compounds read low 0.991 | locus YLL001W, strain dnm1, active compounds read low 1.01 | locus YLL026W, active compounds read low 0.991 | locus YLL041C, strain sdh2, active compounds read low 0.985 | locus YLR027C, strain aat2, active compounds read low 0.995 | locus YLR039C, strain RIC1, active compounds read low 1.15 | locus YLR058C, strain SHM2, active compounds read low 0.992 | locus YLR102C, strain apc9, active compounds read low 0.999 | locus YLR113W, strain HOG1, active compounds read low 1.01 | locus YLR221C, strain rsa3, active compounds read low 1.04 | locus YLR258W, strain gsy2, active compounds read low 1.01 | locus YLR262C, strain YPT6 (second series), active compounds read low 1.03 | locus YLR262C, strain YPT6, active compounds read low 1.09 | locus YLR268W, strain sec22, active compounds read low 0.992 | locus YLR320W, strain mms22, active compounds read low 1.05 | locus YLR330W, strain CHS5, active compounds read low 0.987 | locus YLR342W, strain FKS1 (second series), active compounds read low 1.01 | locus YLR342W, strain FKS1, active compounds read low 0.989 | locus YLR357W, strain rsc2, active compounds read low 0.96 | locus YLR370C, strain arc18, active compounds read low 1.01 | locus YLR371W, strain rom2, active compounds read low 1 | locus YLR384C, strain iki3, active compounds read low 0.994 | locus YLR418C, strain cdc73, active compounds read low 0.956 | locus YML016C, strain PPZ1, active compounds read low 0.983 | locus YML032C, strain rad52, active compounds read low 1.02 | locus YML120C, strain ndi1, active compounds read low 1.01 | locus YML124C, strain tub3, active compounds read low 1.02 | locus YMR058W, strain fet3, active compounds read low 0.978 | locus YMR078C, strain ctf18, active compounds read low 0.98 | locus YMR125W, strain sto1, active compounds read low 0.961 | locus YMR129W, active compounds read low 0.977 | locus YMR205C, strain PFK2, active compounds read low 1.03 | locus YMR223W, strain ubp8, active compounds read low 0.968 | locus YMR231W, strain pep5, active compounds read low 0.996 | locus YMR263W, strain SAP30, active compounds read low 0.971 | locus YMR307W, strain GAS1, active compounds read low 1.14 | locus YNL067W, strain RPL9B, active compounds read low 0.974 | locus YNL071W, strain lat1, active compounds read low 0.983 | locus YNL183C, strain NPR1, active compounds read low 0.964 | locus YNL209W, strain ssb2, active compounds read low 0.988 | locus YNL233W, strain BNI4, active compounds read low 0.975 | locus YNL248C, strain rpa49, active compounds read low 0.98 | locus YNL250W, strain rad50, active compounds read low 0.969 | locus YNL271C, strain bni1, active compounds read low 0.984 | locus YNL298W, strain CLA4, active compounds read low 0.985 | locus YNL307C, strain MCK1, active compounds read low 0.992 | locus YNL322C, strain KRE1 (second series), active compounds read low 1.01 | locus YNL322C, strain KRE1, active compounds read low 1.01 | locus YNR049C, strain mso1, active compounds read low 0.989 | locus YNR052C, strain pop2, active compounds read low 0.984 | locus YOL006C, strain TOP1, active compounds read low 0.946 | locus YOL012C, strain htz1 0.957 | locus YOL147C, strain pex11, active compounds read low 0.986 | locus YOR001W, strain rrp6, active compounds read low 0.937 | locus YOR061W, strain CKA2, active compounds read low 1 | locus YOR069W, strain VPS5, active compounds read low 0.992 | locus YOR070C, strain gyp1, active compounds read low 0.998 | locus YOR080W, strain dia2, active compounds read low 1 | locus YOR083W, strain WHI5, active compounds read low 1.04 | locus YOR106W, strain vam3, active compounds read low 1.03 | locus YOR136W, strain idh2, active compounds read low 0.983 | locus YOR144C, strain elg1, active compounds read low 0.983 | locus YOR184W, strain ser1, active compounds read low 1.01 | locus YOR231W, strain MKK1, active compounds read low 1.01 | locus YOR265W, strain rbl2, active compounds read low 1.01 | locus YOR270C, strain vph1, active compounds read low 0.999 | locus YOR290C, strain snf2, active compounds read low 0.93 | locus YOR316C, strain cot1, active compounds read low 0.985 | locus YPL051W, strain arl3, active compounds read low 1.02 | locus YPL055C, strain LGE1, active compounds read low 0.994 | locus YPL078C, strain atp4, active compounds read low 1.02 | locus YPL106C, strain sse1, active compounds read low 0.985 | locus YPL240C, strain hsp82, active compounds read low 1.01 | locus YPL241C, strain CIN2, active compounds read low 0.991 | locus YPL256C, strain CLN2, active compounds read low 1.02 | locus YPR119W, strain clb2, active compounds read low 0.986 | locus YPR141C, strain kar3, active compounds read low 0.965 | locus YPR163C, strain tif3, active compounds read low 0.987 | locus YPR167C, strain met16, active compounds read low 0.99 | strain wtn01, active compounds read low 0.974
